In PubChem BioAssay (EPA / NIEHS):
The source made the active and inactive calls. The calls were made as follows: active = hit-call score of the fitted dose curve at least 0.9, where 1 is the maximum; inactive = score below 0.9.

Legend:
[1] = read-out: Transforming growth factor beta 1 (TGFb1), TGFB1 (gene 7040); test: BSK_BE3C_TGFb1: BioMAP Diversity Plus: BE3C Assay for Transforming growth factor beta 1 (TGFb1) Biomarker Activity (AID 2283036); details: primary human bronchial epithelial cells; actives raise or lower the signal
Summary of the method: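 Read-out: ELISA for TGF-b1 in primary human bronchial epithelial cultures, 24 h post-dose. Bidirectional curve fitting vs DMSO control; gain or loss of signal both scored.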

[2] = read-out: Plasminogen activator inhibitor-1 (PAI1), SERPINE1 (gene 5054); test: BSK_BE3C_PAI1: BioMAP Diversity Plus: BE3C Assay for Plasminogen activator inhibitor-1 (PAI1) Biomarker Activity (AID 2283037); details: primary human bronchial epithelial cells; actives raise or lower the signal
Summary of the method: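 ELISA read-out of PAI-1 from human bronchial epithelial primary cells, 24 h post-dosing; bidirectional curve fit vs DMSO baseline, gain or loss of signal scored.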

[3] = read-out: urokinase plasminogen activator (uPA), PLAU (gene 5328); test: BSK_BE3C_uPA: BioMAP Diversity Plus: BE3C Assay for urokinase plasminogen activator (uPA) Biomarker Activity (AID 2283038); details: primary human bronchial epithelial cells; actives raise or lower the signal
Summary of the method: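 Primary human bronchial epithelial cells, uPA measured by ELISA 24 h after dosing. Bidirectional change relative to DMSO; cytotoxicity checked in parallel cultures by sulforhodamine B total-protein staining.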

[4] = read-out: Urokinase-type plasminogen activator receptor (uPAR), PLAUR (gene 5329); test: BSK_BE3C_uPAR: BioMAP Diversity Plus: BE3C Assay for Urokinase-type plasminogen activator receptor (uPAR) Biomarker Activity (AID 2283039); details: primary human bronchial epithelial cells; actives raise or lower the signal
Summary of the method: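 ELISA readout of uPAR on human lung primary bronchial epithelial cells, 24 h post-dosing. Bidirectional curve fit relative to DMSO vehicle baseline; gain or loss of signal both scored.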

[5] = read-out: Interleukin-6 (IL6), IL6 (gene 3569); test: BSK_CASM3C_IL6: BioMAP Diversity Plus: CASM3C Assay for Interleukin-6 (IL6) Biomarker Activity for (AID 2283040); details: primary human coronary artery smooth muscle cells; actives raise or lower the signal
[6] = read-out: Tissue plasminogen activator (tPA), PLAT (gene 5327); test: BSK_BE3C_tPA: BioMAP Diversity Plus: BE3C Assay for Tissue plasminogen activator (tPA) Biomarker Activity (AID 2283041); details: primary human bronchial epithelial cells; actives raise or lower the signal
Summary of the method: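 ELISA read-out of tPA on human primary bronchial epithelial cells, 24 h post-dosing; bidirectional fit vs DMSO negative control/baseline.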

[7] = read-out: Interleukin-8 (IL8), CXCL8 (gene 3576); test: BSK_CASM3C_IL8: BioMAP Diversity Plus: CASM3C Assay for Interleukin-8 (IL8) Biomarker Activity (AID 2283042); details: primary human coronary artery smooth muscle cells; actives raise or lower the signal;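 also: IL-8 protein level quantified by ELISA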
[8] = read-out: Human Leukocyte Antigen - DR isotype (HLADR), HLA-DRA (gene 3122); test: BSK_CASM3C_HLADR: BioMAP Diversity Plus: CASM3C Assay for Human Leukocyte Antigen - DR isotype (HLADR) Biomarker Activity (AID 2283043); details: primary human coronary artery smooth muscle cells; actives raise or lower the signal;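 also: cell-surface HLA-DR protein level quantified by ELISA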
[9] = read-out: Macrophage colony-stimulating factor (MCSF), CSF1 (gene 1435); test: BSK_CASM3C_MCSF: BioMAP Diversity Plus: CASM3C Assay for Macrophage colony-stimulating factor (MCSF) Biomarker Activity (AID 2283044); details: primary human coronary artery smooth muscle cells; actives raise or lower the signal;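 also: M-CSF protein amount quantified by ELISA after 24 h exposure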
[10] = read-out: Low-density lipoprotein receptor (LDLR), LDLR (gene 3949); test: BSK_CASM3C_LDLR: BioMAP Diversity Plus: CASM3C Assay for Low-density lipoprotein receptor (LDLR) Biomarker Activity (AID 2283045); details: primary human coronary artery smooth muscle cells; actives raise or lower the signal;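 also: LDLR protein level on the cell surface quantified by ELISA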
[11] = read-out: Monocyte Chemoattractant Protein-1 (MCP1), CCL2 (gene 6347); test: BSK_CASM3C_MCP1: BioMAP Diversity Plus: CASM3C Assay for Monocyte Chemoattractant Protein-1 (MCP1) Biomarker Activity (AID 2283046); details: primary human coronary artery smooth muscle cells; actives raise or lower the signal;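 also: MCP-1 level quantified by ELISA 24 h after dosing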
[12] = BSK_CASM3C_Proliferation: Cell Proliferation Assessment in the BioMAP Diversity Plus: CASM3C Assay (AID 2283047); details: primary human coronary artery smooth muscle cells;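 also: sulforhodamine B total protein stain as relative cell number at 560 nm; sub-confluent cells exposed 48 h before staining; fitted both ways against DMSO so gain or loss of cell number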
[13] = read-out: Monokine induced gamma interferon (MIG), CXCL9 (gene 4283); test: BSK_CASM3C_MIG: BioMAP Diversity Plus: CASM3C Assay for Monokine induced gamma interferon (MIG) Biomarker Activity (AID 2283048); details: primary human coronary artery smooth muscle cells; actives raise or lower the signal;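 also: MIG protein level measured by ELISA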
[14] = read-out: serum amyloid A (SAA), SAA1 (gene 6288); test: BSK_CASM3C_SAA: BioMAP Diversity Plus: CASM3C Assay for serum amyloid A (SAA) Biomarker Activity (AID 2283049); details: primary human coronary artery smooth muscle cells; actives raise or lower the signal;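 also: SAA protein level quantified by ELISA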
[15] = BSK_CASM3C_SRB: Viability Assessment in the BioMAP Diversity Plus: CASM3C Assay (AID 2283050); details: primary human coronary artery smooth muscle cells;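 also: total protein by SRB staining as cytotoxicity measure in parallel cultures; cells exposed to compound for 24 h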
[16] = read-out: Thrombomodulin, THBD (gene 7056); test: BSK_CASM3C_Thrombomodulin: BioMAP Diversity Plus: CASM3C Assay for Thrombomodulin Biomarker Activity (AID 2283051); details: primary human coronary artery smooth muscle cells; actives raise or lower the signal;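 also: thrombomodulin protein level measured by ELISA 24 h after dosing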
[17] = read-out: Tissue Factor, F3 (gene 2152); test: BSK_CASM3C_TissueFactor: BioMAP Diversity Plus: CASM3C Assay for Tissue Factor Biomarker Activity (AID 2283052); details: primary human coronary artery smooth muscle cells; actives raise or lower the signal;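 also: cell surface tissue factor protein level read by ELISA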
[18] = read-out: Interferon-gamma inducible Protein 10 (IP10), CXCL10 (gene 3627); test: BSK_hDFCGF_IP10: BioMAP Diversity Plus: hDFCGF Assay for Interferon-gamma inducible Protein 10 (IP10) Biomarker Activity (AID 2283053); details: primary human foreskin fibroblasts; actives raise or lower the signal
Summary of the method: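 ELISA read-out of IP-10 (CXCL10) from primary human skin fibroblasts, 24 h after compound addition. Gain or loss of signal versus DMSO baseline, bidirectional curve fitting.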

[19] = read-out: Urokinase-type plasminogen activator receptor (uPAR), PLAUR (gene 5329); test: BSK_CASM3C_uPAR: BioMAP Diversity Plus: CASM3C Assay for Urokinase-type plasminogen activator receptor (uPAR) Biomarker Activity (AID 2283054); details: primary human coronary artery smooth muscle cells; actives raise or lower the signal;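 also: cell-surface uPAR protein level quantified by ELISA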

Measured: AC50

CCCCCCCCO
inactive: all assays above

Nc1ccc(Nc2ccccc2)cc1
active: [12] 20 µM | [16] 3.23 µM | [19] 2.33 µM
not listed: [6]
inactive: all other assays above

COc1ccc2sc(C(=O)Nc3nnn[nH]3)c(OC(C)C)c2c1
active: [1] 9.17 µM | [2] 12.9 µM | [3] 8.38 µM | [6] 13.9 µM | [7] 29.4 µM | [8] 13.3 µM | [9] 19.9 µM | [11] 15.8 µM | [12] 11.1 µM | [14] 19.9 µM | [15] 15.5 µM | [16] 8.49 µM | [17] 7.08 µM | [18] 13.6 µM | [19] 13 µM
inactive: [4] | [10] | [13]

CC(C)CC(C)(O)C#CC(C)(O)CC(C)C (configuration not stated)
not listed: [6] | [18]
inactive: all other assays above

O=C(OC[C@H]1O[C@@H](OC(=O)c2cc(O)c(O)c(OC(=O)c3cc(O)c(O)c(O)c3)c2)[C@H](OC(=O)c2cc(O)c(O)c(OC(=O)c3cc(O)c(O)c(O)c3)c2)[C@@H](OC(=O)c2cc(O)c(O)c(OC(=O)c3cc(O)c(O)c(O)c3)c2)[C@@H]1OC(=O)c1cc(O)c(O)c(OC(=O)c2cc(O)c(O)c(O)c2)c1)c1cc(O)c(O)c(OC(=O)c2cc(O)c(O)c(O)c2)c1
active: [1] 9.35 µM | [3] 1.87 µM | [4] 4.13 µM | [8] 6.1 µM | [11] 6.1 µM | [12] 10 µM
not listed: [6] | [18]
inactive: all other assays above

O=C1OC(=O)C2C3C=CC(C3)C12 (configuration not stated)
not listed: [6] | [18]
inactive: all other assays above

CC(C)CCO
not listed: [6]
inactive: all other assays above

O=C(NS(=O)(=O)/C=C/c1ccccc1)c1ccc(F)cc1Cl
active: [12] 6.8 µM
not listed: [6]
inactive: all other assays above

COc1ccc(-n2nc(C(F)F)cc2-c2ccc(S(C)=O)cc2)cc1 (configuration not stated)
not listed: [18]
inactive: all other assays above

COC(=O)c1ccccc1O
not listed: [6] | [18]
inactive: all other assays above

C[C@](N)(Cc1ccc(O)c(O)c1)C(=O)O
active: [18] 23.2 µM
not listed: [6]
inactive: all other assays above

CC[C@H]1OC(=O)[C@H](C)[C@@H](O[C@H]2C[C@@](C)(OC)[C@@H](O)[C@H](C)O2)[C@H](C)[C@@H](O[C@@H]2O[C@H](C)C[C@H](N(C)C)[C@H]2O)[C@](C)(O)C[C@@H](C)C(=O)[C@H](C)[C@@H](O)[C@]1(C)O
not listed: [18]
inactive: all other assays above

CC[C@H](C)C(=O)O[C@H]1C[C@@H](C)C=C2C=C[C@H](C)[C@H](CC[C@@H]3C[C@@H](O)CC(=O)O3)[C@H]21
active: [1] 34 µM | [2] 28.8 µM | [3] 32.1 µM | [4] 30.9 µM | [8] 19.9 µM | [11] 19.9 µM | [12] 6.08 µM | [16] 0.147 µM | [18] 35.3 µM
not listed: [6]
inactive: all other assays above

On1ccccc1=S
inactive: [7] | [13] | [14] | [17]
active: [1] 5.47 µM | [2] 3.45 µM | [3] 5.4 µM | [4] 9.61 µM | [5] 32.2 µM | [6] 3.55 µM | [8] 27.7 µM | [9] 33.7 µM | [10] 11.7 µM | [11] 32.1 µM | [12] 6.45 µM | [15] 26.8 µM | [16] 0.878 µM | [19] 25.6 µM

CCNc1ccccc1
not listed: [6]
inactive: all other assays above

O=C(CCCCCCCCc1cccnc1)N1CCC(C=C(c2ccccc2)c2ccccc2)CC1
inactive: [5] | [16] | [17]
active: [1] 23.7 µM | [2] 19.3 µM | [3] 24.7 µM | [4] 17.9 µM | [7] 38.3 µM | [8] 35 µM | [9] 38 µM | [10] 34.3 µM | [11] 38.2 µM | [12] 35.4 µM | [13] 38.3 µM | [14] 37.5 µM | [15] 39.1 µM | [18] 9 µM | [19] 39.2 µM

CC/C(=C\C(=N/O)C(N)=O)C(C)[N+](=O)[O-] (configuration not stated)
active: [8] 22.3 µM
not listed: [6] | [18]
inactive: all other assays above
